From ChEMBL document CHEMBL4513216, “Probing the Open Global Health Chemical Diversity Library for Multistage-Active Starting Points for Next-Generation Antimalarials” (ACS Infect Dis, 2020)
The whole screen tested about 68,000 compounds, of which about 2,700 (4%) showed an effect of 50% or more. For the sample, strong results were picked, then their nearest neighbours and some compounds at random.

system: Plasmodium berghei; test: Screen against P. berghei liver stage (PbLuc), transformed with Luciferase, at 2uM; assay type: functional, HepG2; conditions: tested at 2 uM

Row | SMILES | INHIBITION
1 | C=C(C)COc1ccccc1C(=O)N(C)C(C)c1c(C)n[nH]c1C (configuration not stated) | 29.81%
2 | CCOc1c(OC)cc(C=Cc2ncc(C(=O)NC)s2)cc1OC | 39.56%
3 | CNc1cccc(C2CCCN(C(=O)c3ccncc3)C2)n1 (configuration not stated) | 52.89%
4 | COc1ccccc1CN1C[C@@H](F)[C@@H](OCc2nc3ccccc3[nH]2)C1 | -6.21%
5 | Cc1cccc(CN2C(=O)C[C@H]3[C@@H]2CCN3Cc2ccccn2)n1 | -11.91%
6 | O=C(NCC1CC1)C1CCC2(CCN(C(=O)c3ccoc3)CC2)O1 (configuration not stated) | 36.99%
7 | CN1CCCC(c2nc3c([nH]2)CC(C)(C)CNC3=O)C1 (configuration not stated) | -3.25%
8 | Cc1cnn(CC2CN(C=C3NN=C(c4occc4C)O3)CCO2)c1 (configuration not stated) | -32.2%
9 | CCOCC(=O)N1CCC(Oc2ccc(Cl)cn2)CC1 | -4.69%
10 | O=C(CN1CCCCCC1=O)NCC1CCN(c2ccccc2)C1 (configuration not stated) | -17.17%
11 | Cc1cc(C(=O)N(CC(F)(F)F)C2CCOCC2)c(C)o1 | 7.68%
12 | O=C(c1cnc(-c2ccccn2)s1)N1CCCC(n2cccn2)C1 (configuration not stated) | 51.94%
13 | Cc1ccc(CN2CC[C@@H](O)[C@@H]2Cc2ccccc2)o1 | 14.65%
14 | Cc1ccc(C(=O)N2CCC3(CCC(C(=O)NCC4CC4)O3)CC2)o1 (configuration not stated) | 38.09%
15 | Cc1nc(C(=O)NCCS(=O)(=O)N2CCCC2)cs1 | 3.29%
16 | Cn1cccc1CN1CCC2(CCCN(C(=O)c3cnccn3)C2)C1 (configuration not stated) | -30.12%
17 | COCCCNC(=O)c1cn(C(C)C)cc2c(=O)[nH]nc1-2 | 15.34%
18 | Cc1cc2c(=O)n3c(nc2s1)CCN(C(=O)c1nn(C)cc1Cl)CC3 | 26.56%
19 | O=C(NCC1CC1)[C@@H]1CCO[C@@H]2CCN(Cc3ccsc3)C[C@H]21 | 28.38%
20 | CN(Cc1cccc(F)c1)S(=O)(=O)N1CCOCC1 | 46.57%
21 | COc1ccnc(NCc2ccccc2Cn2cccn2)n1 | -136.67%
22 | CCN(CC)CC1CCN(C(=O)CCn2cccn2)CC1 | -13.06%
23 | CCCNC(=O)[C@@H]1CCCN1[C@@H](C(=O)NC)C1CC1 | 40.28%
24 | O=C(CN1C[C@@H]2CC[C@H]1CN(Cc1ccccn1)C2)NCc1cccs1 | 52.98%
25 | CCn1cc(N)c(-c2nnc3n2CCCC3)n1 | -37.89%
26 | c1ccc(OCc2n[nH]c3c2CN(Cc2cccs2)C3)nc1 | 29.45%

Row | SMILES | INHIBITION
27 | O=C(C1CNCCO1)N1CCC(c2cc(N3CCCC3)ncn2)CC1 (configuration not stated) | 37.15%
28 | CN1CCN(Cc2ccccc2Oc2ccc(C(N)=O)cn2)CC1 | 8.73%
29 | COc1cc(CN(C)C(=O)Cc2c(C)nn(C)c2C)ccc1OC(F)F | -51.9%
30 | CCOc1ncccc1C(=O)NC1CC(=O)N(CC(F)(F)F)C1 (configuration not stated) | -27.19%
31 | OCC1(O)CCN(Cc2noc(-c3ccccc3)n2)CC1 | 26.3%
32 | CC(C)(C)c1cnc(CN2CCC[C@H]2CO)o1 | 56.72%
33 | Cc1ccc(C)c(OC(C)C(=O)NCc2cccnc2)c1 (configuration not stated) | 50.98%
34 | Cc1cc(NCCS(C)(=O)=O)nc2ccccc12 | -0.6%
35 | CC(C)(C)c1nnc(CN2CCOC(Cn3cncn3)C2)o1 (configuration not stated) | 62.13%
36 | CCc1cc(NCCCN(C)C2CCCC2)ncn1 | 36.22%
37 | COCCN(CCOC)C(=O)NC1CCCCC1 | -20.08%
38 | CC(C(=O)N1CCC(Nc2cccnn2)CC1)n1ccnc1 (configuration not stated) | -12.48%
39 | Cc1nnc(NC(=O)CN2CCc3c(nc(C4CC4)n3C)C2)s1 | 51.94%
40 | Cc1nc(C)n(CC2CN(CCc3ccncc3)CCO2)n1 (configuration not stated) | 70.27%
41 | CN(Cc1ccco1)Cc1cnc2n1CCN(S(C)(=O)=O)CC2 | 9.1%
42 | CC(Cn1cccn1)NCc1csc(Cc2ccccc2)n1 (configuration not stated) | -44.51%
43 | CN(C)CC(=O)N1Cc2nc(C(=O)N3CCCN(C)CC3)oc2C1 | 13.25%
44 | CCN(CC1CCCO1)C(=O)Nc1cc(C(N)=O)ccc1OC (configuration not stated) | 84.53%
45 | c1cc(-c2nnc(C3CCCN(CC4CCCCC4)C3)o2)ccn1 (configuration not stated) | 29.48%
46 | O=C(NCC(F)F)c1cc(-c2ccccc2)nc2ncnn12 | 5.88%
47 | CC(CN1CCOCC1)NC1CCN(Cc2cccc(O)c2)CC1 (configuration not stated) | 58.12%
48 | Cc1cnn(CC2CCCCN2CC(=O)Nc2nc(C)cs2)c1 (configuration not stated) | 67.69%
49 | CCO[C@H]1CO[C@@]2(CCN(Cc3ccc4c(c3)OCO4)C2)C1 | -23.42%
50 | Cn1cnc2c1CCN(CCCOc1ccc(C#N)cc1)C2 | 40.29%
51 | CN(C)C(=O)[C@@H]1C[C@@H]2CCN(Cc3nccs3)C[C@@H]2O1 | -31.39%
52 | CCn1cncc1-c1nc2c([nH]1)CC(C)(C)CNC2=O | 50.61%
